Measurements published in PubChem BioAssay AID651739 (Broad Institute, 2012).
About 4,100 (73%) of roughly 5,600 compounds were called active. Another 4% or so got no clear call; they are omitted. So high a share suggests a set chosen from earlier hits. Only a sample is shown. A number with no mark means an inactive call.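 How the source made its calls: active means mean replicate inhibition above about 95% and at least 55% of replicates individually reaching it (limit read from the data); inconclusive means only one of the two criteria is met; inactive means neither criterion is met.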

Assay: blockers of Trypanosoma cruzi growth in host cells – cell-based, NIH3T3 host, beta-gal parasite, luminescence, cherry-pick, confirmation (AID 651739)
Settings: T. cruzi beta-gal in NIH3T3, GalScreen luminescence, 90 h; at 8.35 µM; active compounds read high
With `O=C(CN1CCOCC1)N1CCCCN2[C@@H](CO)[C@H](c3ccc(-c4ccccc4)cc3)[C@@H]2C1` the inhibition was 81.6%. In the case of `COc1ccccc1-c1ccc2c(c1)O[C@@H](CN(C)C)[C@H](C)CN([C@H](C)CO)S2(=O)=O`, the inhibition was 22.8%. In the case of `CC(C)NC(=O)N(C)C[C@H]1OCc2cn(nn2)CCCC(=O)N([C@@H](C)CO)C[C@H]1C`, the inhibition was 2.94%. With `Cc1noc(C)c1S(=O)(=O)N(C)C[C@H]1Oc2ccc(N(C)C)cc2CC(=O)N([C@H](C)CO)C[C@@H]1C` the inhibition was -37.8%. With `O=S(=O)(c1ccccc1)N1CC[C@@H]2[C@H]1c1cc(C#Cc3cccc(F)c3)ccc1N[C@@H]2CO` the inhibition was 97.6% (active). Work on `CN1C(=O)c2cc(NC(=O)c3cnccn3)ccc2OC[C@@H]2O[C@@H](CC(=O)N[C@H]3CCN(Cc4ccccc4)C3)CC[C@H]21` yielded an inhibition of 71.5%. For `CNC[C@@H]1Oc2cc(C#CCC3CCCC3)ccc2S(=O)(=O)N([C@H](C)CO)C[C@H]1C`, the inhibition was 95% (active). In the case of `CC(C)CC#Cc1ccc2c(c1)O[C@H](CN(C)Cc1ccncc1)[C@H](C)CN([C@H](C)CO)S2(=O)=O`, the inhibition was 97.8% (active). With `CCCC#Cc1ccc([C@H]2[C@H](CO)N3CCCCN(C(=O)c4ccc5c(c4)OCO5)C[C@@H]23)cc1` the inhibition was 104% (active). With `N#C[C@@H]1[C@@H](c2ccc(/C=C/c3ccccc3)cc2)[C@@H](CO)N1C(=O)C1CC1` the inhibition was 108% (active). With `COCCNC[C@@H]1[C@H](c2ccccc2)[C@H](CO)N1c1nc(C)c(C)s1` the inhibition was 95.7% (active). In the case of `COc1ccc(NC(=O)Nc2ccc3c(c2)C(=O)N([C@H](C)CO)C[C@@H](C)[C@H](CN(C)Cc2ccc(Cl)c(Cl)c2)OCCCC[C@@H](C)O3)cc1`, the inhibition was 98.8% (active). For `C[C@@H]1CN([C@H](C)CO)S(=O)(=O)c2ccc(C#CCC3CCCC3)cc2O[C@H]1CN(C)C(=O)CC1CC1`, the inhibition was 97.4% (active). For `OC[C@@H]1[C@H](c2ccc(C#CC3(O)CCCC3)cc2)[C@H]2CN(Cc3cncnc3)CCCCN12`, the inhibition was 99.2% (active). For `Cc1ccc(-c2cnc3c(c2)C(=O)N([C@@H](C)CO)C[C@@H](C)[C@H](CN(C)Cc2ccccc2F)O3)cc1`, the inhibition was 102% (active). For `O=S(=O)(c1ccccc1)N1CC[C@@H]2[C@@H](CO)Nc3ccc(C#Cc4cccc(F)c4)cc3[C@@H]21`, the inhibition was 100% (active). Molecule `C[C@@H]1CN([C@H](C)CO)C(=O)c2cc(NS(C)(=O)=O)ccc2O[C@@H](C)CCCCO[C@H]1CN(C)S(=O)(=O)c1cn(C)cn1` has an inhibition of -9.98%. For `O=S(=O)(Cc1ccccc1)N1CCCCN2[C@@H](CO)[C@H](c3ccc(-c4ccccc4)cc3)[C@@H]2C1`, the inhibition was 97.9% (active). With `C[C@H]1CN([C@@H](C)CO)S(=O)(=O)c2ccc(C#CCN(C)C)cc2O[C@@H]1CN(C)Cc1ccc(F)cc1` the inhibition was 109% (active). For `C[C@H]1CN([C@@H](C)CO)S(=O)(=O)c2ccc(C3=CCCC3)cc2O[C@@H]1CN(C)Cc1ccccc1`, the inhibition was 96.5% (active). With `CC(C)C#Cc1ccc2c(c1)O[C@H](CN(C)Cc1ccccc1)[C@H](C)CN([C@@H](C)CO)S2(=O)=O` the inhibition was 105% (active). With `CC(C)C#Cc1ccc([C@H]2[C@H](CO)N3CCCCN(C(=O)NC(C)C)C[C@@H]23)cc1` the inhibition was 103% (active). In the case of `C[C@@H]1CN([C@@H](C)CO)S(=O)(=O)c2ccc(/C=C/c3ccccc3)cc2O[C@H]1CN(C)Cc1ccccc1`, the inhibition was 98.5% (active). In the case of `N#C[C@@H]1[C@@H](c2ccc(C#Cc3cccc(F)c3)cc2)[C@@H](CO)N1C(=O)C1CCC1`, the inhibition was 104% (active). With `C[C@@H]1CN([C@@H](C)CO)S(=O)(=O)c2ccc(C#Cc3ccc(F)cc3)cc2O[C@H]1CN(C)C(=O)NC1CCCC1` the inhibition was 105% (active). In the case of `C[C@@H]1CN([C@H](C)CO)C(=O)c2cc(NS(=O)(=O)c3cccs3)ccc2O[C@@H](C)CCCCO[C@H]1CN(C)Cc1ccc(C(F)(F)F)cc1`, the inhibition was 101% (active). For `C[C@@H]1CN([C@H](C)CO)C(=O)Cc2cc(NC(=O)Cc3ccccc3)ccc2O[C@H]1CN(C)Cc1ccc(Oc2ccccc2)cc1`, the inhibition was 112% (active). For `O=C(CN1CCOCC1)N1CCCCN2[C@@H](CO)[C@H](c3ccc(/C=C/c4ccccc4)cc3)[C@@H]2C1`, the inhibition was 99.6% (active). In the case of `COCC(=O)N1[C@H](CO)[C@@H](c2ccc(C#Cc3ccccc3F)cc2)[C@@H]1C#N`, the inhibition was 107% (active). For `C[C@@H]1CN([C@@H](C)CO)C(=O)c2cc(NC(=O)Cc3ccccc3)ccc2O[C@@H]1CN(C)Cc1ccc(Oc2ccccc2)cc1`, the inhibition was 99.9% (active). `C[C@H](CO)N1C[C@H](C)[C@@H](CN(C)Cc2ccc(-c3ccccc3)cc2)Oc2ccc(NC(=O)CCC(F)(F)F)cc2CC1=O` gave an inhibition of 92.4%. For `COc1ccc(-c2ccc3c(c2)[C@@H]2[C@@H](CCN2C(=O)Cc2ccccn2)[C@H](CO)N3C)cc1`, the inhibition was 108% (active). For `C[C@@H]1CN([C@@H](C)CO)C(=O)CCCn2cc(nn2)CO[C@@H]1CN(C)S(=O)(=O)c1ccccc1F`, the inhibition was -12.9%. For `CN1c2ccc(-c3ccccc3)cc2[C@@H]2[C@@H](CCN2C(=O)c2ccncc2)[C@@H]1CO`, the inhibition was 100% (active). For `COc1ccc(NC(=O)Nc2ccc3c(c2)C(=O)N([C@H](C)CO)C[C@H](C)[C@H](CN(C)S(=O)(=O)c2ccc(Cl)cc2)OCCCC[C@H](C)O3)cc1`, the inhibition was 104% (active). For `COc1ccc(CN(C)C[C@H]2Oc3ccc(NS(=O)(=O)c4ccc(Cl)cc4)cc3CC(=O)N([C@@H](C)CO)C[C@H]2C)cc1`, the inhibition was 100% (active). For `Cc1cc(C(=O)Nc2cccc3c2O[C@@H](CN(C)Cc2ccc(C(=O)Nc4ccccc4N)cc2)[C@H](C)CN([C@@H](C)CO)C3=O)n(C)n1`, the inhibition was 105% (active). With `OC[C@@H]1[C@H](c2ccc(C#CC3CC3)cc2)[C@@H]2CN(CCC(F)(F)F)CCCCN12` the inhibition was 105% (active). For `C[C@@H]1CN([C@H](C)CO)C(=O)c2cc(NC(=O)Nc3ccc(F)cc3)ccc2O[C@@H](C)CCCCO[C@H]1CN(C)Cc1ccc(Cl)c(Cl)c1`, the inhibition was 98.3% (active). With `CC(C)NC(=O)N1[C@H](C#N)[C@H](c2ccc(C#CC3CCCCC3)cc2)[C@H]1CO` the inhibition was 105% (active). With `C/C=C/c1ccc([C@H]2[C@@H](CNC(C)C)N(c3nc(CC)cs3)[C@H]2CO)cc1` the inhibition was 101% (active). With `C[C@H]1CN([C@@H](C)CO)S(=O)(=O)c2ccc(C#Cc3cccc(F)c3)cc2O[C@@H]1CN(C)S(=O)(=O)c1cn(C)cn1` the inhibition was 102% (active). With `C[C@H](CO)N1C[C@H](C)[C@@H](CN(C)Cc2ccc(C(F)(F)F)cc2)OCCCC[C@H](C)Oc2ccc(NC(=O)C3CCCCC3)cc2C1=O` the inhibition was 98.1% (active). In the case of `COc1cccc(S(=O)(=O)N2CCCCN3[C@H](C2)[C@H](c2ccc(C#CC(C)C)cc2)[C@@H]3CO)c1`, the inhibition was 102% (active). For `C[C@@H]1CCCCO[C@@H](CN(C)Cc2ccc3c(c2)OCO3)[C@@H](C)CN([C@@H](C)CO)C(=O)c2cc(NC(=O)Nc3ccccc3)ccc2O1`, the inhibition was 110% (active). `C[C@@H]1CN([C@H](C)CO)S(=O)(=O)c2ccc(C#CC3CCCC3)cc2O[C@@H]1CN(C)C(=O)Cc1ccncc1` showed an inhibition of 92.6%. For `O=C(c1ccncc1)N1CCCCN2[C@H](CO)[C@H](c3ccc(-c4ccccc4)cc3)[C@H]2C1`, the inhibition was 105% (active). Molecule `CC(=O)N(C)C[C@@H]1[C@@H](c2ccc(-c3ccccc3F)cc2)[C@@H](CO)N1C(C)=O` has an inhibition of 19.8%. `C[C@@H]1CN([C@H](C)CO)C(=O)c2cccc(NC(=O)NC3CCCCC3)c2O[C@H]1CN(C)Cc1ccc(C(F)(F)F)cc1` gave an inhibition of 89.1%. In the case of `OC[C@H]1[C@H](c2ccc(-c3cccc(F)c3)cc2)[C@@H]2CN(Cc3cncnc3)CCCCN12`, the inhibition was 82.2%. For `O=S(=O)(Cc1ccccc1)N1CCCCN2[C@@H](CO)[C@H](c3ccc(-c4cccnc4)cc3)[C@@H]2C1`, the inhibition was 97.7% (active). For `COc1ccc(S(=O)(=O)Nc2ccc3c(c2)C(=O)N([C@H](C)CO)C[C@H](C)[C@H](CN(C)Cc2ccc(C(F)(F)F)cc2)O3)cc1`, the inhibition was 106% (active). For `C[C@H](CO)N1C[C@H](C)[C@@H](CN(C)S(=O)(=O)c2ccccc2F)Oc2ncc(C#Cc3ccccc3F)cc2C1=O`, the inhibition was 106% (active). Molecule `Cc1cccc(-c2ccc([C@H]3[C@@H](CO)N4CCCCN(Cc5cncnc5)C[C@H]34)cc2)c1` has an inhibition of 84.9%. With `O=C(C1CCC1)N1CCCCN2[C@H](CO)[C@H](c3ccc(-c4ccncc4)cc3)[C@@H]2C1` the inhibition was 103% (active).
